In all, about 48,000 compounds went through this assay and about 13,000 (27%) showed an effect of 50% or more. The list shows a part of the results.
test system: Wolbachia pipientis; assay: Anti-Wolbachia Cell-Based Screen; format: functional; set-up: scale not given: in the data most compounds retested in dose-response had high values; conditions: 5 µM

Row | SMILES | Percent Effect [%]
1 | CCCOc1cc(C)c2c(c1C)C[C@H]([C@H](C)C(=O)O)CC2 | -9.304
2 | CNS(=O)(=O)c1ccc(CN2CCN3CCNC(=O)C3C2)cc1 (stereo not given) | -0.7065
3 | Cc1ocnc1C(=O)N1CCN(CCOc2ccccc2)CC1 | 109.9
4 | Nc1cc2c(nn1)CCN(C(=O)CC1CCCC1)C2 | -4.566
5 | CC(C)NC(=O)N1CCn2c(nnc2C2CCCN2)C1 (stereo not given) | 102.1
6 | O=C(Cc1cccs1)N1CCc2nnc(COc3cncnc3)n2CC1 | -9.187
7 | CCOC(=O)N1CCN(C(=O)c2sc(-c3ccccc3)nc2C)CC1 | -9.068
8 | Cc1ccc(C(=O)N(Cc2cccc(F)c2)C2CC2)c(=O)[nH]1 | -0.8552
9 | Cc1cc(C2CCCN(C(=O)c3cnccn3)C2)ccn1 (stereo not given) | -6.489
10 | CC1c2ncc(CN3CCN(C)CC3)n2CCN1Cc1cnn(C)c1.O=C(O)C(F)(F)F.O=C(O)C(F)(F)F.O=C(O)C(F)(F)F (stereo not given) | 96.74
11 | O=C(C1CCCOC1)N1CCN(CC(F)(F)F)c2ccccc21 (stereo not given) | 120.4
12 | Cc1nc(-c2cccc(C(=O)N(C)C)c2)cs1 | -24.42
13 | COC(=O)C(C)(C)NC(=O)c1cnc(C(C)(C)C)s1 | -1.472
14 | CSc1cccc(CN(C)C(=O)Nc2nc(C)n(C)n2)c1 | 2.052
15 | Cc1ccccc1C(C(=O)N(C)Cc1cnn(C)c1)N(C)C (stereo not given) | -13.96
16 | O=C(CCn1cncn1)NC1CCS(=O)(=O)C1 (stereo not given) | 5.446
17 | CC(C)N1CCCC(CCCc2ccccn2)(C(=O)O)C1 (stereo not given) | -10.26
18 | Cc1nocc1C(=O)N1CCc2c(CN(C)C(C)C)n[nH]c2C1 | -1.781
19 | COc1cccc(CCNC(=O)c2ccc(=O)n(C)c2)c1 | 11.31
20 | COCC(=O)NCc1cc(=O)n2c(n1)CN(Cc1nccs1)CCC2 | 109.1
21 | CC(=O)N1N=C(c2ccccc2)OC1C(=O)N(C)Cc1ccccc1 (stereo not given) | 105.2
22 | OCC(CO)N1CCC(c2nnc(Cn3ccnc3)n2C2CC2)CC1 | 11.43
23 | CCC(C)(NCC(=O)NC(C)C)c1nc(C)cs1 (stereo not given) | 4.424
24 | CC(NC(=O)c1cc2n(n1)CCCN(C)C2)c1cn2ncsc2n1 (stereo not given) | 2.374
25 | CNC(=O)CCN1CCN(C(C)c2ccc(Cl)cc2)CC1 (stereo not given) | 7.005

Row | SMILES | Percent Effect [%]
26 | CCN(CCCN1CCOCC1)C(=O)c1cnn(CC)c1 | -6.092
27 | Cc1nc(N2CCN(C(=O)C3CC3)CC2)c2c(n1)c(C)nn2C | 1.518
28 | CC(C)c1nc(CN(C)Cc2cnc(N3CCOCC3)nc2)no1 | -9.471
29 | CCc1nc(CNc2ccc(C(=O)N3CCSCC3)cc2C)no1 | 92.2
30 | CC1CCN(S(=O)(=O)N2Cc3ccccc3C[C@H]2C(N)=O)CC1 | 91.1
31 | COCC1c2c(cnn2CC2CC2)CCN1Cc1ccc(OC)cc1 (stereo not given) | -7.562
32 | O=C(COc1ccccc1C(F)(F)F)NCCNC(=O)c1ccccc1 | -6.371
33 | O=C(O)C(F)(F)F.O=C1CO[C@@H]2CN(CC3CC3)C[C@H]2N1Cc1cccc(F)c1 | 2.959
34 | O=C(c1cnccn1)N1CCc2c(COCC3CC3)cncc2C1 | -0.9982
35 | COc1ccc(CN2CCOC3(CCCN(c4cnccn4)C3)C2)cc1.O=C(O)C(F)(F)F.O=C(O)C(F)(F)F (stereo not given) | -2.164
36 | COc1cc(N2CCC3(CC2)CC(N2CCOCC2)CO3)ncn1 (stereo not given) | -10.74
37 | Cc1nc(CNCC2CN(C3CC3)CCO2)cs1 (stereo not given) | 87.5
38 | CC(C)c1cc(C(=O)N2CCC3(CC2)c2ccccc2[C@@H](N)[C@@H]3O)cs1 | 119.3
39 | COc1ccccc1OCC(=O)NS(=O)(=O)c1ccccc1F | -1.762
40 | CNC(=O)C(CCSC)NC(=O)c1ccc2ccccc2n1 (stereo not given) | 4.672
41 | Cc1nc2cc(O)nn2c(C)c1CCC(=O)NCCc1nccn1C | 84.09
42 | COCCNC(=O)[C@H]1CO[C@H]2CCN(Cc3cccs3)C[C@H]2C1 | 107.4
43 | CCN1CC2(CNCCN(C(=O)Nc3ccccc3)C2)CC1=O.O=C(O)C(F)(F)F (stereo not given) | -17.66
44 | Cc1ccc(CNC(=O)Cn2ncc3c2c(C)nn3C)cc1 | 2.775
45 | CCc1cnc2c(c1Nc1cccc(OC)c1)c(=O)n(C)c(=O)n2C | 98.75
46 | CCN1CC2(CCC1=O)CCN(c1ccc(C(C)=O)cn1)CC2 | 0.06704
47 | CC(=O)N1CCCCC1c1cc(C(=O)N2CCOCC2)[nH]n1 (stereo not given) | -8.904
48 | Cn1cc(CN2CCCCC2c2ccc(-c3cnn(C)c3)nc2)cn1 (stereo not given) | 49.11
49 | O=C(NCCCO)c1cnc(-c2ccccc2)nc1O | -7.002
50 | O=C(O)C(F)(F)F.O=S(=O)(c1cccs1)N1Cc2nc(CN3CCCCC3)oc2C1 | 109.1

Row | SMILES | Percent Effect [%]
51 | Cc1cccc(CN2CCC(c3nnsc3S(C)(=O)=O)CC2)c1 | 168.1
52 | O=C(c1ccc2c(c1)CCO2)N1CCN(c2ncccn2)CC1 | 13.67
53 | Cc1ncsc1C(=O)N1CCC(O)(Cn2c(C)cc3ccncc32)CC1 | 102
54 | CCn1ncc(Cn2cc(Cl)c(N)n2)c1C | 0.6319
55 | c1cncc(OCC2CN(Cc3ccco3)Cc3nccn3C2)c1 (stereo not given) | -2.745
56 | O=C(c1ccsc1)N1CCC(c2nnc(C3CC3)o2)CC1 | 116.7
57 | O=c1c2sccc2ncn1Cc1cc(C2CC2)[nH]n1 | 88.09
58 | CC(C)Nc1cccc(CNC(=O)N2CCC[C@@H]2CO)c1 | -12.14
59 | Cc1ccccc1C(C(=O)N(C)CCc1cn[nH]c1)N(C)C (stereo not given) | 13.24
60 | CCN(CC)C(=O)c1nc2c(s1)CCN(C(=O)CCC(=O)OC)CC2 | -10.26
61 | CCc1nnsc1-c1nc(C(C)C)nn1-c1ccc2c(c1)OCO2 | 11.97
62 | Cc1cc(NC(=O)CN2CCn3c(nnc3C(C)C)C2)on1 | -16.14
63 | CN1C[C@H](O)C[C@H]1c1nc(-c2ccc3c(c2)OCO3)no1 | -5.095
64 | CC(=O)N[C@@H]1CN(Cc2ccccc2-n2nc(C)cc2C)C[C@H]1C(C)C | 5.074
65 | CC(C)c1ccn(C2(C(=O)O)CCN(c3ccncc3F)CC2)n1 | -3.994
66 | CN1CCN(CCCOc2ccccc2CN2C[C@H]3CC[C@H]2C3)CC1 | -24.99
67 | CC(C)CC(=O)N1CCC2(CC1)NC(=O)[C@H]1CN(C(=O)N(C)C)C[C@H]12 | -16.51
68 | O=C(Cc1cccc(F)c1)NCCNCc1cccnc1 | 96.05
69 | CC(C)CNC(=O)[C@H]1C[C@@H]2CN(C(=O)NCC3CCCCC3)C[C@H]1O2 | -20.2
70 | Cc1noc(C)c1CC(=O)N1CCCN(C)c2ccc(Cl)cc21 | 108.2
71 | Cn1cc(N2C[C@@H]3CN(Cc4ccoc4)C[C@@H]3C2=O)cn1.O=C(O)C(F)(F)F | -5.785
72 | O=C(CCc1ccccn1)N1CCCC(n2cncn2)C1 (stereo not given) | 108
73 | Cc1cc2c(c(-c3cnccn3)c1)OC(CN)C2 (stereo not given) | -6.126
74 | Cc1nnsc1C(=O)N1CCCC(c2nccn2Cc2cscn2)C1 (stereo not given) | 19.06
75 | Cc1ocnc1C(=O)N1CCC(c2nccn2Cc2ccncc2)CC1 | 10.72

Row | SMILES | Percent Effect [%]
76 | COCCN1CCN(Cc2noc(C3CC3)n2)CC1C (stereo not given) | -13.95
77 | Cc1nc(CN2CCC(Oc3ccc(F)cc3C)(C(=O)O)CC2)co1 | -0.386
78 | CC(C)OCCCNC(=O)c1ccc(-c2ccco2)[nH]c1=O | -5.072
79 | CN(C)CCN1CC(C(=O)N2CCC(c3nccn3C)CC2)CC1=O (stereo not given) | 2.201
80 | CC(C)NC(=O)CN(C)C(=O)c1c(Br)c2ccccc2n1C | -8.15
81 | CC(C)CC(C#N)NC(=O)COC1CCCCC1 (stereo not given) | -4.996
82 | CCCC(O)CN1CCC(=O)N(Cc2ccccc2)Cc2ccccc21 (stereo not given) | 123.8
83 | CCOc1ccccc1C(CC(=O)Nc1ccccc1)NC(C)=O (stereo not given) | -7
84 | CCNC(=O)c1cc(OC)c2cc(F)cc(C)c2n1 | 114.2
85 | CN(C)c1ncnc2c1CCN(C(=O)c1sccc1S(N)(=O)=O)C2 | -19.94
86 | Fc1ccc(CN2C[C@@H]3OCCN(CCN4CCCC4)[C@@H]3C2)cc1.O=C(O)C(F)(F)F.O=C(O)C(F)(F)F.O=C(O)C(F)(F)F | -5.638
87 | CN(Cc1cc(-c2ccccc2)no1)C(=O)CNS(C)(=O)=O | -3.143
88 | O=C(NC[C@]12COC[C@H]1CN(Cc1cccc(F)c1)C2)c1ccco1 | 10.17
89 | O=C(O)C(F)(F)F.O=C1COC2(CCN(Cc3ccoc3)CC2)CN1CCn1cccn1 | 2.726
90 | COCCNC(=O)C(C)n1nc(-c2ccco2)cc(N)c1=O (stereo not given) | 94.6
91 | c1ccc(COC[C@@H]2CC[C@H]3[C@H](CCN3c3ncccn3)O2)nc1 | -9.448
92 | CC1=C[C@@H](CN2CCN(C)CC2)[C@H](C(C)C)C[C@H]1Cc1nnc(C)o1 | -4.667
93 | CC(C)(O)CN1CCN(C(=O)c2ccn(-c3cccc(F)c3)n2)CC1 | -183.4
94 | COc1ccccc1C1Cn2c(C)cnc2CN1Cc1ccc(C)nc1 (stereo not given) | 131
95 | CCc1nc(CN(C)C(=O)C2CC(=O)N(c3cccc(O)c3)C2)no1 (stereo not given) | 15.35
96 | Cc1nnsc1CN1C[C@@H]2CC[C@H](C1)N(Cc1ccccc1)C2 | -5.089
97 | CCc1nccn1C1CCCN(C(=O)c2ccnc(N(C)C)c2)C1 (stereo not given) | 1.194
98 | CS(=O)(=O)N1CC[C@@H](CC(=O)O)[C@@H](CC2=NCCc3cc(F)ccc32)C1 | -4.983
99 | CC(=O)NC(C(=O)N1CCn2cncc2C1)C(C)C (stereo not given) | 3.291
100 | O=C(c1ccn(-c2cccc(Cl)c2)n1)N1CCN(C2CC2)CC1 | 7.351

Source: ChEMBL document CHEMBL3988442, “University of Dundee, Small-Polar-MMV Screening Library” (2021)
